In PubChem BioAssay (NCI):
The panel holds about 83,000 compounds, 20% with a hit somewhere; the sample as a whole holds those more often.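 The endpoint reported here, percent growth, reads 100 for growth as untreated, 0 for no net growth and -100 for all cells dead.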 A number with no mark means an inactive call. Activity calls are given as the source filed them. The calls were made as follows: active = growth percent below 10; inactive = the rest.

Columns and labels:
Assay in all cases: NCI-60 one-dose screen, 48 h (100 = growth as untreated, 0 = no growth, -100 = all killed)
Details in all cases: 10 µM unless noted
HT29 colon = tested on: HT29 colon
SNB-19 CNS = tested on: SNB-19 CNS
U251 CNS = tested on: U251 CNS
PC-3 prostate = tested on: PC-3 prostate
SK-MEL-5 melanoma = tested on: SK-MEL-5 melanoma
UACC-62 melanoma = tested on: UACC-62 melanoma
LOX IMVI melanoma = tested on: LOX IMVI melanoma
SK-MEL-28 melanoma = tested on: SK-MEL-28 melanoma
SK-MEL-2 melanoma = tested on: SK-MEL-2 melanoma
EKVX NSCLC = tested on: EKVX NSCLC
SN12C renal = tested on: SN12C renal
UO-31 renal = tested on: UO-31 renal
ACHN renal = tested on: ACHN renal
CAKI-1 renal = tested on: CAKI-1 renal
A498 renal = tested on: A498 renal
CCRF-CEM leukemia = tested on: CCRF-CEM leukemia
MOLT-4 leukemia = tested on: MOLT-4 leukemia
SR leukemia = tested on: SR leukemia
SNB-75 CNS = tested on: SNB-75 CNS
TK-10 renal = tested on: TK-10 renal

SMILES | growth (HT29 colon) [%] | growth (SNB-19 CNS) | growth (U251 CNS) | growth (PC-3 prostate) | growth (SK-MEL-5 melanoma) | growth (UACC-62 melanoma) | growth (LOX IMVI melanoma) | growth (SK-MEL-28 melanoma) | growth (SK-MEL-2 melanoma) | growth (EKVX NSCLC) | growth (SN12C renal) | growth (UO-31 renal) | growth (ACHN renal) | growth (CAKI-1 renal) | growth (A498 renal) | growth (CCRF-CEM leukemia) | growth (MOLT-4 leukemia) | growth (SR leukemia) | growth (SNB-75 CNS) | growth (TK-10 renal)
COc1cc(C2C=C(c3ccc(C)cc3)Nc3nc(SC)[nH]c(=O)c32)ccc1Oc1ccnc2cc(Cl)ccc12 (stereo unspecified) | 65.3 | 71.7% | 80.1% | 60.2% | 63.1% | 61.5% | 79.9% | 97% | 78.9% | 77% | 67% | 57.8% | 55.6% | 67.8% | 71.7% | 67.5% | 63.9% | 75.8% | – | –
Cc1ccc2c(c1)O/C(=C\c1ccc([N+](=O)[O-])o1)C2=O | – | 93.4% | 68.3% | -61.2% (active) | 76.9% | 51.5% | 4.66% (active) | 83.3% | 79.2% | – | 34.7% | -21.6% (active) | 1.36% (active) | 36.8% | 122% | -32.4% (active) | -1.6% (active) | 10.6% | 84.3% | -32.7% (active)
CCOC(=O)C1C(=O)OC2CCCCC21 (stereo unspecified) | 110 | 97.6% | 101% | 107% | 114% | 99.8% | 105% | 109% | 118% | 120% | – | 79.6% | 102% | 96.1% | – | 106% | 89% | 88% | – | 122%
CCCCCCCCCCCCCCCCCc1nccn1CCO | 13.6 | 66.9% | 33.7% | 55.9% | 70.4% | 92.4% | -44.4% (active) | – | 82.2% | – | 52.2% | 47.5% | 63.7% | – | 72.5% | 79.7% | 65.6% | – | – | 112%
O=C1/C(=C/c2ccc([N+](=O)[O-])s2)Oc2ccc(Br)cc21 | – | -15.3% (active) | -87.9% (active) | -62.3% (active) | -89.1% (active) | -83.4% (active) | -75.6% (active) | -66.4% (active) | -62.2% (active) | – | -32.5% (active) | -87.4% (active) | -64% (active) | -16.3% (active) | -32.8% (active) | -3.33% (active) | -16.8% (active) | 7.74% (active) | -16.1% (active) | -25.3% (active)
CCCn1cnc2c1c(=O)n(CCCCC(C)=O)c(=O)n2C | 95.8 | 120% | 95.5% | 99.2% | 104% | 104% | 98.2% | 114% | 108% | 108% | – | 80.9% | 101% | 103% | – | 109% | 92% | 87.5% | – | 114%
CC(NC(=O)C(C)Oc1ccc(Cl)cc1Cl)C(=O)O (stereo unspecified) | – | 96.2% | 105% | 102% | 101% | 91.7% | – | 113% | 97.4% | 95.8% | 73.3% | 78.1% | 109% | 101% | 113% | -9.97% (active) | 139% | 137% | – | 125%
C=C(C)[C@@H]1C[C@H](O)Cc2cc(Cl)cc(Cl)c2N1 | – | 103% | 94.7% | – | – | 95% | 92.3% | 114% | – | 84.3% | 96.9% | 81.4% | 95.9% | 91.6% | 87.2% | 103% | 88.3% | 108% | 87.4% | 98.7%
CC1=CSC2=NCCN12 | – | 101% | 109% | – | 106% | 100% | 94.4% | 118% | – | 103% | 99.5% | 77.6% | 110% | 93.5% | – | 93.6% | 102% | 93.1% | 98.4% | 97.7%
O[C@@H]1Cc2ccc3ccccc3c2N[C@H](c2ccoc2)C1 | – | 102% | 100% | – | 92.8% | 101% | 92.7% | 125% | – | 95.9% | 103% | 82.3% | 103% | 96.6% | 84.4% | 81.3% | 88.2% | 93.3% | 95.5% | 106%
O=C1/C(=C/c2ccc([N+](=O)[O-])o2)Oc2ccc(Br)cc21 | – | 105% | 93.6% | 91.3% | 82.5% | 34.8% | 5.15% (active) | – | 56.6% | – | 40.3% | -18.6% (active) | 1.25% (active) | 74% | 113% | 66.2% | 1.28% (active) | 8.8% (active) | 85.5% | -28.5% (active)
O=C1NCC(Nc2ccc(Br)cc2Cl)C(=O)N1 (stereo unspecified) | – | 102% | 123% | – | 104% | 101% | 105% | 110% | – | 90.7% | 102% | 67.7% | 96.2% | 91.8% | 117% | 116% | 109% | 101% | 91% | 110%
O=C(CCc1nnc(SCc2ccccc2)s1)c1nc2ccccc2[nH]1 | – | 93.2% | 89.6% | – | 99.4% | 84.8% | 80.8% | 108% | – | 93.8% | 92.7% | 74.3% | 94.4% | 90.7% | 72.7% | 68.1% | 70.1% | 74.4% | 90.5% | 95.8%
COc1ccc2c(c1)[nH]c(=O)c1c3cc(OC)c(OC)cc3cn21 | – | 31.3% | -22.4% (active) | -90.8% (active) | -6.64% (active) | – | 9.3% (active) | 61.1% | 6.58% (active) | 36.9% | 35.6% | 35.1% | 24.7% | -9.25% (active) | 34.4% | -83.5% (active) | 7.2% (active) | 64.9% | 72% | 27.1%
CCOc1cc(-c2ccc[nH]2)[nH]c1/C=C1\N=C(C)C(C(=O)OC)=C1C | – | 11.9% | -62.4% (active) | – | -93% (active) | -74.7% (active) | -56.5% (active) | -83.5% (active) | – | -50.3% (active) | -75.8% (active) | -79.9% (active) | -76.8% (active) | -49.2% (active) | -74% (active) | -37.8% (active) | -53.8% (active) | -45.5% (active) | -65% (active) | -85.8% (active)
CCCOc1ccc2c(c1)CC[C@@H]1[C@@H]2CC[C@@]2(C)[C@H]1CC[C@]2(C)O | – | 94.3% | 72% | – | 92.7% | 95.8% | 65% | 85.3% | – | 80% | 82.7% | 69.9% | 93.9% | 62.3% | 114% | 72.8% | 75.9% | 73% | 73.4% | 69.3%
COC(=O)CCC1=C(C)C(C)=N/C1=C\c1[nH]c(-c2ccc[nH]2)cc1OC | – | 35% | -22.9% (active) | – | -91.5% (active) | -67.4% (active) | -55.5% (active) | 10.7% | – | 29.9% | 13.9% | -67% (active) | -7.31% (active) | 11.6% | 4.29% (active) | -22.7% (active) | -29.7% (active) | -31.4% (active) | -34.9% (active) | 16%
CCCCCCC(C)(O)c1ccccc1 (stereo unspecified) | – | 104% | 109% | – | 109% | 96.5% | 92% | 115% | – | 101% | 96.7% | 80.3% | 103% | 96.8% | 145% | 91.9% | 106% | 97.6% | 90.6% | 106%
